According to publication PMC5540273 (PLoS ONE, 2017):

Assays:
Conditions in all cases: concentration: 1 μM,replicates: in singlicate; n = 1
[1] = tested on: CDK8
[2] = tested on: CDK9
[3] = tested on: CDKL1
[4] = tested on: CDKL2
[5] = tested on: CDKL3
[6] = tested on: CDKL5
[7] = tested on: CHEK1
[8] = tested on: CHEK2
[9] = tested on: CIT
[10] = tested on: CLK1
[11] = tested on: CLK2
[12] = tested on: CLK3
[13] = tested on: CLK4
[14] = tested on: CSF1R-autoinhibited
[15] = tested on: CSF1R
[16] = tested on: CSK
[17] = tested on: CSNK1A1L
[18] = tested on: CSNK1A1
[19] = tested on: CSNK1D
[20] = tested on: CSNK1E
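Also: KINOMEscan kinase panel screen.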

Compound	%Inh [1] [%]	%Inh [2] [%]	%Inh [3] [%]	%Inh [4] [%]	%Inh [5] [%]	%Inh [6] [%]	%Inh [7] [%]	%Inh [8] [%]	%Inh [9] [%]	%Inh [10] [%]	%Inh [11] [%]	%Inh [12] [%]	%Inh [13] [%]	%Inh [14] [%]	%Inh [15] [%]	%Inh [16] [%]	%Inh [17] [%]	%Inh [18] [%]	%Inh [19] [%]	%Inh [20] [%]
CS(=O)(=O)Nc1ccc(-c2ccnc3[nH]ccc23)cc1 [GSK993273]	18	0	0	19	0	0	0	0	57	96.7	94.8	58	96.3	0	32	0	21	5	20	33
Cc1ccc(CC(=O)N2CCc3cc(-c4cn(C)c5ncnc(N)c45)ccc32)cc1 [GSK2634758]	83	0	8	0	0	0	1	17	19	13	0	0	0	21	79	100	14	0	16	66
Cn1ccc2ncnc(Oc3ccc(NC(=O)Nc4cncc(C(F)(F)F)c4)c(Cl)c3)c21	95	0	0	0	0	0	0	9	44	0	7	0	7	0	99.4	0	0	0	0	0
CN1CCN(CCCNc2nccc(-c3c(-c4ccc(F)cc4)nn4cc(C(N)=O)ccc34)n2)CC1 [GW622475]	19	3	5	31	92.6	0	0	1	95.2	19	0	0	12	0	22	11	52	95.7	97.4	99.7
COC(=O)Nc1nc2cc(Oc3ccc(NC(=O)Nc4cc(C(F)(F)F)ccc4Cl)cc3)ccc2[nH]1.Cl [GW697465]	86	0	14	81	0	0	0	41	97.9	34	0	13	43	47	99.6	0	9	0	69	39
COc1cccc(OC)c1C(=O)Nc1cccc(-c2nn3ccccc3c2-c2ccnc(Nc3cccc(F)c3)n2)c1 [GSK361065]	0	0	15	6	3	0	13	0	36	21	21	0	0	4	60	18	0	25	9	64
OCCn1cc(-c2cnc3nnn(Cc4ccc5ncccc5c4)c3n2)cn1	0	8	0	0	10	0	0	6	0	16	0	0	0	25	0	33	0	15	0	0
Cc1cccc(-c2nc(Nc3ccncc3)c3sccc3n2)n1 [GW869641]	8	11	22	0	15	31	0	0	96.6	4	15	23	22	42	10	7	17	65	90	94.9
O=C(Nc1cccc(Oc2ccc3nccn3n2)c1)Nc1cccc(C(F)(F)F)c1	90.9	0	0	62	0	4	0	0	99.9	31	0	0	0	0	99.8	12	3	0	2	11
Cl.c1ccc(Oc2ccc(Nc3ccnc4cc(-c5ccc(CN6CCNCC6)o5)ccc34)cc2)nc1 [GW567142]	0	0	0	0	0	0	5	82	9	25	0	15	0	0	43	72	0	0	16	40
Cn1ccc2ncnc(Oc3ccc(NC(=O)Nc4cc(C(C)(C)C)on4)c(Cl)c3)c21	90.9	6	48	26	17	32	0	7	63	0	95.1	0	10	43	100	0	15	6	6	0
COc1ccc(Nc2nccc(N3CCC(NC(=O)c4cccc(C#N)c4)C3)n2)cc1 (stereo not drawn) [GSK1379730]	17	0	24	0	0	0	0	0	0	11	0	5	21	24	0	0	11	0	29	27
C[C@@H]1CNc2c(sc3ccc4nc(-c5ccncc5)ccc4c23)C(=O)N1	7	44	11	0	5	0	0	18	22	92.9	94	32	81	3	8	19	66	95	34	29
COc1cc(Nc2nccc(N3CCC(NC(=O)c4cccc(C#N)c4)C3)n2)cc(OC)c1OC (stereo not drawn) [GSK1379751]	6	0	0	41	0	0	0	0	8	4	0	0	0	14	28	0	0	0	0	8
NC(=O)c1ccc(-c2cc3ncnc(SCC(=O)O)c3s2)cc1	0	72	7	0	0	0	0	0	3	82	52	10	87	37	5	0	0	0	3	0
C[C@@H](Oc1cc(-n2cnc3ccc(-c4ccncc4)cc32)sc1C(N)=O)c1ccccc1Cl [GSK483724]	57	3	16	78	32	0	0	0	98.8	98.2	83	37	97.1	0	14	11	17	0	28	44
COc1cc2nccc(Nc3ccc(Oc4ccccc4)cc3)c2cc1OC.Cl [GI261656]	38	0	0	10	0	0	0	67	0	19	0	0	0	26	14	91.9	0	0	0	41

Compound	%Inh [1] [%]	%Inh [2] [%]	%Inh [3] [%]	%Inh [4] [%]	%Inh [5] [%]	%Inh [6] [%]	%Inh [7] [%]	%Inh [8] [%]	%Inh [9] [%]	%Inh [10] [%]	%Inh [11] [%]	%Inh [12] [%]	%Inh [13] [%]	%Inh [14] [%]	%Inh [15] [%]	%Inh [16] [%]	%Inh [17] [%]	%Inh [18] [%]	%Inh [19] [%]	%Inh [20] [%]
CNC(=O)c1ccccc1Nc1nc(Nc2cccc(CS(C)(=O)=O)c2)ncc1C.O=CO [GSK1520489]	4	0	28	52	0	0	16	86	45	99.3	94.6	86	98.9	90	99.8	95.1	63	46	25	20
CCN1CCN(CCCC(=O)Nc2n[nH]c3nc(-c4ccc(O)cc4)c(Br)cc23)CC1 [SB-731579]	14	0	23	73	2	86	0	15	63	47	8	66	45	0	0	0	0	5	0	0
COc1cc2c(Nc3ccc(NC(=O)c4ccccc4)cc3)ncnc2cc1OCCCN1CCOCC1 [GSK301329]	0	0	23	30	0	0	0	58	9	10	0	100	6	0	18	4	9	7	3	59
CCCC(=O)Nc1n[nH]c2ncccc12 [SB-601436]	0	0	0	0	0	0	0	0	0	2	0	22	0	0	0	8	4	0	0	2
C[C@@H](Oc1cc(-n2cnc3cc(-c4cnn(C)c4)ccc32)sc1C(N)=O)c1ccccc1Cl [GSK580432]	17	5	20	22	0	0	32	0	32	59	23	23	34	0	80	3	1	7	0	0
COC(=O)c1cccc(NC(=O)NC2CCN(c3ccnc(NCc4ccc(F)cc4)n3)CC2)c1 [GSK1379860]	23	0	0	11	0	4	18	0	33	28	0	11	10	12	1	0	23	0	4	37
CCNCC(Cc1ccccc1)NC(=O)c1cc(Br)c(-c2ccnc3[nH]ccc23)s1.Cl.Cl (stereo not drawn) [GSK1383280]	0	19	17	0	0	0	20	42	73	59	71	47	59	0	55	6	6	0	32	39
Cc1n[nH]c2cc(Nc3ccnc(Nc4cccc(CN5CCOCC5)c4)n3)ccc12 [GW682569]	35	4	2	17	0	0	0	27	35	29	3	11	0	68	87	27	0	0	10	19
c1ccc(Oc2ccc(Nc3ccnc4ccc(-c5ccccn5)cc34)cc2)cc1 [GW407034]	0	0	9	16	0	14	26	0	4	14	0	19	0	0	9	6	13	0	14	36
COc1cc2ncn(-c3cc(OCC4CCCCC4)c(C(N)=O)s3)c2cc1OC [GSK204559]	5	0	0	1	0	0	0	0	10	35	2	5	33	0	19	0	22	0	10	0
O=C(Nc1n[nH]c2cc(-c3ccco3)ccc12)C1CC1 [SB-737447]	0	11	29	86	0	0	0	16	1	28	22	19	0	0	0	10	0	18	0	0
O=C(NOCC1CC1)c1cc(Br)c(F)c(F)c1Nc1ccc(I)cc1Cl	0	0	8	0	0	0	0	0	0	0	9	0	0	0	0	0	0	1	0	0
CS(=O)(=O)c1cccc(CNc2nc(Nc3ccc4c(c3)[C@@H]3C[C@@H]4CNC3=O)ncc2C(F)(F)F)c1	0	27	71	80	2	0	0	17	51	81	6	0	0	22	5	0	0	0	0	0
N#Cc1cccc(C(=O)NC2CCN(c3ccnc(Nc4ccc(F)cc4)n3)C2)c1 (stereo not drawn) [GSK1379708]	19	0	8	17	0	6	0	0	11	14	0	0	1	2	1	24	1	0	17	1
COc1cccc(C2=C(Nc3cccc(Cl)c3)C(=O)NC2=O)c1 [SB-341556]	0	0	18	12	0	0	14	0	0	69	69	0	55	0	18	0	0	36	10	20
CN(c1ccccc1CNc1nc(Nc2ccc3c(c2)CC(=O)N3)ncc1C(F)(F)F)S(C)(=O)=O	0	40	13	8	0	0	0	0	10	95	84	23	84	2	17	3	9	19	0	1
